# From PubChem BioAssay
# Calls of active or inactive are those of the source.
# Key:
# [1] = tested on: Plasmodium falciparum Sir2 (PF13_0152, Sir2A); assay: pfSir2 binders on small-molecule microarrays, primary screen, biochemical, small-molecule microarray, 635 nm fluorescence (AID 1098); conditions: small-molecule microarray binding, fluorescence 635 nm; higher = more signal;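 also: score merges spot fluorescence intensity with its signal-to-noise ratio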
# [2] = small-molecule microarray binders of probe aDKK1, primary screen, biochemical, biotinylated probe, 635/667 nm fluorescence (AID 1099); conditions: higher = more signal;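 also: score merges 667nm spot fluorescence with signal to noise across triplicate slides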
# [3] = small-molecule microarray binders of probe aCHRDL2, primary screen, biochemical, biotinylated probe, 635/667 nm fluorescence (AID 1100); conditions: higher = more signal
# [4] = splicing luciferase reporter signal modulators, primary screen, spliceosome inhibition project, cell-based, HEK293, splice +/- reporter (AID 1101); conditions: luminescence, 24 h, higher = more signal, called active from +8 up or from −8 down;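 also: HEK293 cells carrying a splicing-competent luciferase reporter gene; test concentration not given here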
# [5] = target: Fibroblast growth factor 10 (Homo sapiens) (UniProt O15520); assay: FGF10 binders on small-molecule microarrays, primary screen, biochemical, small-molecule microarray, 635 nm fluorescence (AID 1102); conditions: FGF10 binding, fluorescence 635 nm, higher = more signal
# Fibroblast growth factor 10 (Homo sapiens), sequence (O15520 whole entry, looked up): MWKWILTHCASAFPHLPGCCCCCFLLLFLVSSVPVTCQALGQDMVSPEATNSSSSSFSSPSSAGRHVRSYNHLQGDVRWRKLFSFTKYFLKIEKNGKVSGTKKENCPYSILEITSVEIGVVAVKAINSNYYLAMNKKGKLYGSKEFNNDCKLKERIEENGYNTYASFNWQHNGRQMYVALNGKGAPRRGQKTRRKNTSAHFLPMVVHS
# [6] = tested on: glycogen synthase kinase-3 (GSK3A per assay name; protocol says GSK3B); assay: GSK3 binders on small-molecule microarrays, primary screen, biochemical, small-molecule microarray, 635 nm fluorescence, GSK3A (AID 1103); conditions: small-molecule microarray binding, fluorescence 635 nm; higher = more signal; also: the record names both GSK3A and GSK3B
# [7] = target: Epidermal growth factor receptor (Homo sapiens) (UniProt P00533); assay: EGFR binders on small-molecule microarrays, primary screen, biochemical, small-molecule microarray, 635 nm fluorescence (AID 1104); conditions: EGFR binding, higher = more signal;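 also: score merges 667 nm emission intensity with spot signal to noise over triplicate slides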
# Epidermal growth factor receptor (Homo sapiens), sequence (P00533 whole entry, looked up): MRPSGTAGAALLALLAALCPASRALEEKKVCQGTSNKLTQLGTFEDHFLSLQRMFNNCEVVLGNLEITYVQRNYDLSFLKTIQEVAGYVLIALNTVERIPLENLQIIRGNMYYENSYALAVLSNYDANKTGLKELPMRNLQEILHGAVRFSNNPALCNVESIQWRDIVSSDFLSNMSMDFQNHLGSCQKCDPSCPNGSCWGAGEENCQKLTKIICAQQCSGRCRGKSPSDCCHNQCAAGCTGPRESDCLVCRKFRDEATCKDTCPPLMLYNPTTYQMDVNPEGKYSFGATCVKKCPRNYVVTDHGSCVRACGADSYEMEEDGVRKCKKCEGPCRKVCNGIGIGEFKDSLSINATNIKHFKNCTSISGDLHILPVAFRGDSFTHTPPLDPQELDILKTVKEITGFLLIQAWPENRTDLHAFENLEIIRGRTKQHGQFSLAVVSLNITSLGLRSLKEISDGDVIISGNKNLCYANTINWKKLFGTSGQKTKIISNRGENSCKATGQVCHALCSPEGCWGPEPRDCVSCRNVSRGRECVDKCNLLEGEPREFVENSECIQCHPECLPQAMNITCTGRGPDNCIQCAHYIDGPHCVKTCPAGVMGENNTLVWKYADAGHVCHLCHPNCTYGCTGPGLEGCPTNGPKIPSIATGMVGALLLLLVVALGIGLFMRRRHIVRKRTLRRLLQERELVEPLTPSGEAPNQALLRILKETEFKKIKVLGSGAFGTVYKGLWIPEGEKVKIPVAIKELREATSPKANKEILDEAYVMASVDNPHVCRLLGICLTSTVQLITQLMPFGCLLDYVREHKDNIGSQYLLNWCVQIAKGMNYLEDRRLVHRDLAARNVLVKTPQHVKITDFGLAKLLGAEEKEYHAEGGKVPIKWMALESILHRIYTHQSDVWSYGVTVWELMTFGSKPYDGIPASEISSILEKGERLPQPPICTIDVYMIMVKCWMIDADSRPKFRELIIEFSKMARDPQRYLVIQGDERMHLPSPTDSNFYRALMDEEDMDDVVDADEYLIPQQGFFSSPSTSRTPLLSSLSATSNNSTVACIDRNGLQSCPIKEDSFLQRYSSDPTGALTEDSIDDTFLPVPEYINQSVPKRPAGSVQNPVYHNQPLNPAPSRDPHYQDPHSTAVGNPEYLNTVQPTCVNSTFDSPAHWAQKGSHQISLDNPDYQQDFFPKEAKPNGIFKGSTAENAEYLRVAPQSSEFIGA
# [8] = target: Follistatin-related protein 3 (Homo sapiens) (UniProt O95633); assay: FSTL3 binders on small-molecule microarrays, primary screen, biochemical, small-molecule microarray, 635 nm fluorescence (AID 1105); conditions: FSTL3 binding, higher = more signal;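 also: score merges emission near 667 nm and signal to noise per printed spot across three slides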
# Follistatin-related protein 3 (Homo sapiens), sequence (O95633 whole entry, looked up): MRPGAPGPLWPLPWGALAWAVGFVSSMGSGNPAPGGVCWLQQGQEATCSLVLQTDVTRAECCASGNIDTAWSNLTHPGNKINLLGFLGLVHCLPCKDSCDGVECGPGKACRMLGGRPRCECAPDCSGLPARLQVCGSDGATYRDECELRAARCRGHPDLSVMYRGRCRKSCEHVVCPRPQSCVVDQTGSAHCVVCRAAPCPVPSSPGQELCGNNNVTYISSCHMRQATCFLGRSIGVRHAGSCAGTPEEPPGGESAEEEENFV
# [9] = target: Dickkopf-related protein 1 (Homo sapiens) (UniProt O94907); assay: DKK1 binders on small-molecule microarrays, primary screen, biochemical, small-molecule microarray, 635 nm fluorescence scan (AID 1106); conditions: DKK1 binding, higher = more signal;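 also: score merges emission near 667 nm with signal to noise over three replicate slides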
# Dickkopf-related protein 1 (Homo sapiens), sequence (O94907 whole entry, looked up): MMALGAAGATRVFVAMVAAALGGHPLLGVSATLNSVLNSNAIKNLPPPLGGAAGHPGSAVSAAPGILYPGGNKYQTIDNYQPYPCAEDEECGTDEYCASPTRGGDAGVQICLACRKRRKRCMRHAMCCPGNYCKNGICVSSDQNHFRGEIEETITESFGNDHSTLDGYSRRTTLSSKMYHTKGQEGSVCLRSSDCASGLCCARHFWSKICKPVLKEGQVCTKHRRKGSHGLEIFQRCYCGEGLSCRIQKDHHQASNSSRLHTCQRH
# [10] = tested on: Inhibin beta A chain (activin A); assay: INHBA (activin A) binders on microarrays, primary screen, biochemical, small-molecule microarray, 635 nm fluorescence scan (AID 1107); conditions: small-molecule microarray binding, higher = more signal;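 also: mouse activin A protein probed at 4.33 µg/mL on printed slides; score merges bound-protein fluorescence near 667 nm with spot signal-to-noise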
# [11] = tested on: Human papillomavirus type 1a protein E7 (residues 44-93); assay: HPV1a E7 fragment binders on microarrays, primary screen, biochemical, small-molecule microarray, residues 44-93, 635 nm fluorescence (AID 1108); conditions: small-molecule microarray binding, fluorescence 635 nm; higher = more signal;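 also: E7 fragment applied at 1 µg/mL in TBST for 1 h at 4 C; score combines spot fluorescence with its signal to noise ratio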
# [12] = modulators of HCV replicon luciferase signal, primary screen, HCV replication inhibitor project, Huh7 cells, luciferase reporter (AID 1109); conditions: 48 h, higher = more signal;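 also: huh7 hepatoma cells harbouring a luciferase neomycin HCV replicon reporter; luciferase luminescence as measure of HCV replicon replication; test concentration not given here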
# [13] = target: Left-right determination factor 2 (Homo sapiens) (UniProt O00292); assay: LEFTY2 binders on small-molecule microarrays, primary screen, biochemical, small-molecule microarray, 635 nm fluorescence scan (AID 1110); conditions: LEFTY2 binding, higher = more signal
# Left-right determination factor 2 (Homo sapiens), sequence (O00292 whole entry, looked up): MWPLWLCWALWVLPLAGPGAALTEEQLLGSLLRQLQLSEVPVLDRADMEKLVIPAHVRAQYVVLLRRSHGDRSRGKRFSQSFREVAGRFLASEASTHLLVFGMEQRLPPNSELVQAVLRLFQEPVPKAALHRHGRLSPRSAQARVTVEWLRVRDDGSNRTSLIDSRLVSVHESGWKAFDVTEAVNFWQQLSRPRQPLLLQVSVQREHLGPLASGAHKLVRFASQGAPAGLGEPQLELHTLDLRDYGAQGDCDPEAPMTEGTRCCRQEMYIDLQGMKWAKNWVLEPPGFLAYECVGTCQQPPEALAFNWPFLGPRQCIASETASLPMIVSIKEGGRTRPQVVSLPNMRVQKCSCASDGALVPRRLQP
# [14] = target: Calmodulin-1 (Homo sapiens) (UniProt P0DP23); assay: CALM1 binders on microarrays, EGTA buffer, profiling panel, biochemical, small-molecule microarray, Cy5-labelled CALM1 (AID 1111); conditions: Cy5-CALM1 binding fluorescence, higher = more signal;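 also: labelled calmodulin applied in Tris saline Tween buffer holding calcium plus EGTA and DTT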
# [15] = target: Calmodulin-1 (Homo sapiens) (UniProt P0DP23); assay: calcium-bound CALM1 binders on microarrays, profiling panel, artefact control for SMM control-protein annotation, biochemical, small-molecule microarray, Cy5-labelled CALM1, plus calcium (AID 1112); conditions: Cy5-CALM1 binding fluorescence, higher = more signal;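 also: score merges spot fluorescence with signal to noise from triplicate slides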
# [16] = small-molecule microarray binders of probe aWnt5a, primary screen, biochemical, biotinylated probe, 635/667 nm fluorescence (AID 1113); conditions: higher = more signal;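 also: score merges 667 nm fluorescence intensity with signal-to-noise per printed feature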
# [17] = small-molecule microarray binders of probe aShh, primary screen, biochemical, biotinylated probe, 635/667 nm fluorescence (AID 1114); conditions: higher = more signal;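 also: probe is biotin-labelled aShh protein from a stem cell growth factor screen; measures binding of labelled protein to compounds printed on the slide; score merges feature fluorescence at 667 nm with signal-to-noise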
# [18] = small-molecule microarray binders of probe aNog, primary screen, biochemical, biotinylated probe, 635/667 nm fluorescence (AID 1115); conditions: higher = more signal;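 also: probe is biotinylated aNog protein used at 0.15 µg/mL for 1 h at 4 C; z-score combines 667 nm fluorescence of each spot with its signal to noise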
# [19] = target: Torsin-1A-interacting protein 1 (Homo sapiens) (UniProt Q5JTV8); assay: LAP1 binders from COS7 cell lysate, primary screen, small-molecule microarray, 635/667 nm fluorescence (AID 1116); conditions: COS7-hLAP1 lysate binding, 635 nm fluorescence, higher = more signal
# Torsin-1A-interacting protein 1 (Homo sapiens), sequence (Q5JTV8 whole entry, looked up): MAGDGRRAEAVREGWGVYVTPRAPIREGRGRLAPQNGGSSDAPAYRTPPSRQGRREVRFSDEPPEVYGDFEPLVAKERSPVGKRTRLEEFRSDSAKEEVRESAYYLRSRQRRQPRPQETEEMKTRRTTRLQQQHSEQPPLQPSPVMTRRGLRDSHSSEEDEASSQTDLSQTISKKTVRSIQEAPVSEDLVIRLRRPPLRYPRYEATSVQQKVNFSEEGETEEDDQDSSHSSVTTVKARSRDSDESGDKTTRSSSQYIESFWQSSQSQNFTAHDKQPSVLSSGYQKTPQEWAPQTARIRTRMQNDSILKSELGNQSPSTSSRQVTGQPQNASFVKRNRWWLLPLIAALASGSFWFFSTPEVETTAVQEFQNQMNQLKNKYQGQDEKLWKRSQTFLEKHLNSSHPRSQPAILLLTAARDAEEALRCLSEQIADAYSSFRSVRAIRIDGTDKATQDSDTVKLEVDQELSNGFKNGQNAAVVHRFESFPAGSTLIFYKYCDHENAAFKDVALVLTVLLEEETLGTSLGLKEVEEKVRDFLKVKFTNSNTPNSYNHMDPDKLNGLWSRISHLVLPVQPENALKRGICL
# [20] = target: Alpha-bungarotoxin (Bungarus multicinctus) (UniProt P60615); assay: alpha-bungarotoxin binders on microarray, profiling panel, artefact control for SMM control protein annotation, biochemical, small-molecule microarray, Alexa647 label, 635/667 nm fluorescence (AID 1117); conditions: alpha-BTX-A647 binding fluorescence, higher = more signal
# Alpha-bungarotoxin (Bungarus multicinctus), sequence (P60615 whole entry, looked up): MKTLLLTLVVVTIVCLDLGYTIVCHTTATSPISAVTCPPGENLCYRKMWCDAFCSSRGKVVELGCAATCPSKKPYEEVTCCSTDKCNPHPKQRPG
Compound,composite z-score [1],composite z-score [2],composite z-score [3],z-score [4],composite z-score [5],composite z-score [6],composite z-score [7],composite z-score [8],composite z-score [9],composite z-score [10],composite z-score [11],z-score [12],composite z-score [13],composite z-score [14],composite z-score [15],composite z-score [16],composite z-score [17],composite z-score [18],composite z-score [19],composite z-score [20]
CCCCCCc1nc(C2CC2)cc2c1[Si](C(C)C)(C(C)C)O[C@H]2c1ccccc1,0.454,-0.312,-0.191,0.214 (inactive),0.402,-0.213,0.341,0.274,0.546,0.741,-1.1,-0.0742,0.359,-0.806,-0.852,-0.154,-0.157,-0.422,-0.186,-0.271
C=CCOC(=O)[C@H]1[C@@H]2C(=O)O[C@@H](c3ccccc3)[C@@H](c3ccccc3)N2[C@@H](c2ccc(OCCOC(=O)[C@@H]3C[C@@H]4C(=O)N[C@@H](CCCCNC(C)=O)C(=O)N4[C@@H]3c3ccc(O)cc3)cc2)[C@]12C(=O)Nc1ccc(I)cc12,0.95,0.0153,0.127,-0.151 (inactive),1.33,1.27,1.08,1.3,0.789,0.732,1.37,-1.14,0.637,0.48,-0.215,-0.0519,0.131,0.381,1.65,1.78
COc1cc2c(cc1OC)CN(C(=O)[C@@H]1[C@H]3C(=O)O[C@H](c4ccccc4)[C@H](c4ccccc4)N3[C@H](c3ccc(OCCO)cc3)[C@@]13C(=O)Nc1ccc(C#CC4(O)CCCCCC4)cc13)CC2,1.21,0.7,-0.386,-1.38 (inactive),1.47,1.3,0.741,1.11,0.698,0.282,1.34,-1.34,0.866,1.52,-0.225,0.0596,0.0985,-0.111,1.37,1.69
C[C@@H]1ON(c2ccc(C(=O)OC(C)(C)C)cc2)[C@H](c2ccc(O)cc2)[C@H]1C(=O)N1C(=O)OC[C@H]1Cc1ccccc1,0.632,0.0187,-0.369,0.121 (inactive),0.663,1.06,0.365,0.431,0.449,-0.0851,0.606,-3.77,0.545,1.35,0.307,0.0215,-0.138,0.495,0.848,0.485
COC(=O)c1c(CC[C@@H](CO)NC(=O)N2CCC[C@H]2Cn2cc(Cc3ccccc3)nn2)oc(C(C)=O)c1C(=O)OC,0.787,-0.0956,-0.553,-0.311 (inactive),0.572,0.0908,-0.0867,0.92,0.135,0.268,0.916,0.139,-0.0041,-0.128,-0.658,-0.0778,-0.167,0.113,0.0411,0.17
Cc1ccc(S[C@]2(C(=O)NCC(F)(F)F)CC(=O)N(Cc3ccccc3)[C@@H]2c2ccc(CO)cc2I)cc1,1.37,0.307,0.264,-0.432 (inactive),-0.376,-0.342,-0.592,-0.507,-0.813,0.548,0.503,-2.48,-0.842,-0.0153,0.517,-0.0203,-0.0362,0.358,0.349,1.36
C=C(/C(=C/C[C@H](OC(C)=O)c1ccccc1OCCO)c1cc(C(=O)OC)ccc1OC)C(C)C,1.64,-0.15,-0.192,-0.736 (inactive),0.634,-0.122,-0.167,0.0218,-0.0716,0.721,0.83,-1.74,0.0218,-0.227,-0.578,-0.096,0.0469,-0.0244,0.612,-0.0802
C=CCNC(=O)[C@H]1[C@@H]2C(=O)O[C@@H](c3ccccc3)[C@@H](c3ccccc3)N2[C@@H](c2ccc(O)cc2)[C@]12C(=O)Nc1ccc(C#CC3(O)CCCCCC3)cc12,1.38,0.0898,0.105,0.558 (inactive),0.155,0.373,-0.612,-0.0182,0.0926,0.697,0.903,-0.979,0.405,0.823,0.215,-0.036,0.0358,0.557,0.854,0.448
NCCCCCCNC(=O)[C@@H]1C[C@@H]2C(=O)N[C@@H](CCCCN)C(=O)N2[C@@H]1c1cccc(OCCO)c1,1.85,0.772,1.14,-0.615 (inactive),0.243,0.543,0.412,0.171,1.64,0.702,1.32,-0.661,1.1,1.02,1.2,0.188,1.05,2.03,0.882,0.933
COc1cccc(/C=C/C=O)c1,-0.663,0.24,-0.326,0.85 (inactive),0.393,0.0414,0.417,0.237,0.339,-0.115,0.105,-0.56,0.402,0.0577,-0.363,0.185,0.218,-0.354,0.185,-0.124
